# Screens deposited in PubChem by National Center for Advancing Translational Sciences (NCATS).
# RORgamma inh: inhibitors of mouse ROR gamma transcriptional activity; P51450; Drosophila S2 Gal4-RORgamma UAS-luciferase reporter, 20 h; Potency, µM (series often up to 53.6 µM), for inactives: at the highest dose activity change, negative = inhibition, usual class: inhibitors; hit rate 5.4% among 310,000; AID 2551; note: % is set by controls: 0 for no effect and ±100 for the full control effect; nearly all actives have a fitted effect of over 60% in size
# Target sequence (P51450 whole entry, looked up, the tested form may be a part): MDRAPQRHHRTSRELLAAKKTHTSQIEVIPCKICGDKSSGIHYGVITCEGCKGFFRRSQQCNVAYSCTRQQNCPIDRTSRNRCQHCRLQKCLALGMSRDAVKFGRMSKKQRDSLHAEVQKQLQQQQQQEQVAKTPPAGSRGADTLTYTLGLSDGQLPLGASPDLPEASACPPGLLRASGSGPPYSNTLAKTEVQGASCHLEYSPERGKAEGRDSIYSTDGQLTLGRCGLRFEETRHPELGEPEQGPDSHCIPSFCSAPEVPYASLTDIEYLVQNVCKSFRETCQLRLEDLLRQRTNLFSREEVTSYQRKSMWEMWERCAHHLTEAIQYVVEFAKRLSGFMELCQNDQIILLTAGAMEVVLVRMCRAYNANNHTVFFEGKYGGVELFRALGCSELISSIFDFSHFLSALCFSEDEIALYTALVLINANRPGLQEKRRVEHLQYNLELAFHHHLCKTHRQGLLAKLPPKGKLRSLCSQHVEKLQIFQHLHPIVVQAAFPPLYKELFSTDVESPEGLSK
#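 In this cell-based reporter format, copper sulfate (700 uM final) drives Gal4–ROR gamma fusion expression from a metallothionein promoter in Drosophila Schneider cells; compounds preincubated 1 hr, reporter read after 20 hr at ambient temperature.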
# Gal4-VP16 FLuc: Gal4-VP16 reporter inhibition counter-screen. Drosophila S2 Gal4-VP16 UAS-luciferase, luminescence, 20 h. Potency, µM (titrated, usually from 53.6 µM), inactives show at the top dose activity, negative = inhibition, usual class: inhibitors. hit rate 3.5% among 310,000. AID 2546;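 note: Gal4-VP16 expression switched on by copper sulfate through the metallothionein promoter; % is set by controls: 0 for no effect and ±100 for the full control effect; nearly all actives have a fitted effect of over 50% in size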
# ATXN2 expr inh: ATXN2 expression inhibition; HEK-293 ATXN2-luciferase reporter, luminescence, 24 h; Potency, µM (doses to about 57 µM), inactives show top-dose activity change, negative = inhibition, most hits filed as inhibitors; hit rate 0.72% among 360,000; note: % is set by controls: 0 for no effect and ±100 for the full control effect; nearly all actives have a fitted effect of over 55% in size
#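 qHTS (up to 57 uM final) was run with 24 h compound exposure of reporter cells at 37 °C. Each well was multiplexed: SteadyGlo luminescence measured ATXN2-luciferase expression after a fluorogenic Gly-Phe-AFC viability readout (25 uM final).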
# HepG2 tox: HepG2 cytotoxicity, counter-screen for TGF-b inhibitors. HepG2 CAGA-GFP viability, ATP luminescence, 18 h. Potency, µM (titrated, usually from 46.1 µM), for the others: at the top dose activity change, negative = cytotoxicity, usual class: cytotoxic. hit rate 0.76% among 410,000
#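 CellTiter-Glo luminescence gave cytotoxicity after 18 hours at 37 degrees C. The cells were HepG2 CAGA-GFP in 1% FBS DMEM, stimulated with 500 pg/mL TGF-beta after compound addition. %Activity was normalised to no-cell wells (complete cell-killing) and DMSO (no toxicity), and curves were fitted and classified.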
# TGFb SMAD3 inh: inhibitors of TGF-b signaling. HepG2 CAGA-GFP TGF-b/SMAD3 reporter, GFP fluorescence, 18 h; TGF-beta stimulated, 500 pg/mL final. Potency, µM (highest dose often 46.1 µM), without a hit: at the highest dose activity, negative = inhibition, actives largely listed as inhibitors. hit rate 1.2% among 410,000. AID 588855; note: % is set by controls: 0 for no effect and ±100 for the full control effect; nearly all actives have a fitted effect of over 65% in size
#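 TGF-beta reporter screen: HEPG2 CAGA-GFP, 1% FBS, 500 pg/mL TGF-beta final, 18 h; per-cell GFP summed per well; curves fitted and categorized by class.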
# ATXN viability: cell viability loss in ATXN counter-screen | S2 cells (HEK-293 line with an ATXN2-luciferase reporter) viability, CellTiter-Fluor protease fluorescence, 24 h | Potency, µM (highest dose often 56.7 µM), actives largely listed as cytotoxic | hit rate 0.49% among 400,000 | AID 651635; note: nearly all actives have a fitted effect of over 40% in size
# Starred values were filed as active, the others as inactive; i = inactive; ? = inconclusive; / = no result shown; [ ] = another dose, or the depositor's remark. The list is not random: actives were taken first. Their share in the collection is about 6.1%. Calls come from the whole dose curve; as a rule, active = well fitted curve in the direction sought with a large enough effect; inconclusive = small, poorly fitted or top-dose-only effect, or another doubt; inactive = no such curve, though single readings can be large; an effect the other way counts as inactive or inconclusive. Potency is the fitted concentration of half-maximal effect.
SMILES,RORgamma inh,Gal4-VP16 FLuc,ATXN2 expr inh,HepG2 tox,TGFb SMAD3 inh,ATXN viability
O=c1c2c(nc3c(-c4ccc(Cl)cc4)c[nH]n13)CCCC2,2.2µM*,6.3µM*,16µM*,-22%,?,?
COc1cccc(NC(=S)N2CCN(C(c3ccccc3)c3ccccc3)CC2)c1,4.5µM*,8.9µM*,-3%,-27%,-3%,i
COC(=O)C1=C(C)N(Cc2ccccc2)C(=S)N[C@H]1c1ccccc1,3.2µM*,16µM*,-18%,-16%,?,i
Cc1nc2ccc(NC(=O)c3cc([N+](=O)[O-])cc([N+](=O)[O-])c3Cl)cc2s1,?,3.2µM*,-37%,-10%,?,?
Cc1ccc(C(=O)Nc2ccc(C(=O)OCc3cc(=O)n4c5c(sc4n3)CCCC5)cc2)cc1,/,/,/,-27%,?,/
CC(=O)Oc1ccc(/C=C2/CCc3ccccc3C2=O)cc1,8.9µM*,10µM*,-8%,-73%,?,i
Fc1ccc(-n2nc(-c3ccccc3)c3cnc4ccccc4c32)cc1Cl,/,/,11%,0%,-2%,i
COC(=O)/C(=C(O)\C=C\c1ccccc1[N+](=O)[O-])c1nc2ccccc2[nH]1,7.9µM*,?,8%,-18%,-1%,i
CC(C)(C)n1ncc2c(=O)n(CC(=O)OCc3ccccc3)cnc21,8.9µM*,1.6µM*,80%,-15%,-2%,i
O=C(CN1CCN(S(=O)(=O)c2ccc(Br)cc2)CC1)Nc1ccccc1F,35%,2%,-13%,14µM*,-8%,i
CC(=O)OC1COC(n2c(O)c(N=NC(N)=S)c3ccccc32)C(OC(C)=O)C1OC(C)=O (centres undefined),6.3µM*,10µM*,-3%,-18%,-12%,?
COc1ccc(C(=O)NC(=S)NNC(=O)c2ccco2)cc1,11µM*,?,-25%,-13%,3%,i
CCc1nc2c(OCc3cc(Cl)cc(Cl)c3)cccn2c1N(C)C(=O)CC(C)C,/,/,?,-52%,?,?
CCC(=O)N1c2ccccc2CC1C(=O)NCCc1ccccc1OC (centres undefined),/,/,2%,-14%,-5%,i
Cc1ccc(OCC(=O)NNC(=S)NC(=O)C2CCCCC2)c(C)c1,10µM*,-16%,-18%,6%,13%,i
S=C(Nc1cccc2ccccc12)Nc1cccc2ccccc12,/,/,0%,7%,0%,i
COc1cnc(-c2ccccn2)nc1Oc1c(C)cccc1C,7.1µM*,20µM*,?,-22%,-19%,i
O=C(O)c1c2c(nc3ccccc13)/C(=C/c1ccc(O)cc1)CC2,7.9µM*,13µM*,/,13%,-4%,/
COc1cccc(S(=O)(=O)N(C)C[C@H]2OCc3cnnn3CCCC(=O)N([C@H](C)CO)C[C@H]2C)c1,/,/,-2%,18µM*,-6%,i
CCCCCn1c(CNC(=O)c2ccc(F)cc2)nc2ccccc21,/,/,?,-40%,?,?
CCCc1nc2ccc(C)cn2c1Cc1ccc(C)cc1,/,/,?,-22%,?,25µM*
CCCC(=O)NC(c1ccco1)c1cc(Cl)c2cccnc2c1O (centres undefined),4µM*,3.5µM*,25µM*,-17%,-3%,?
COC(=O)Nc1ccc(Cl)c(Cl)c1,6%,0%,/,/,/,/
Cc1ccc(S(=O)(=O)N2CCCCC2)cc1NC(=O)COC(=O)c1cccc(O)c1,/,/,/,11µM*,9%,i
O=C(NN=Cc1cc([N+](=O)[O-])ccc1O)c1cccc2ccccc12,/,/,?,-35%,?,/
SMILES,RORgamma inh,Gal4-VP16 FLuc,ATXN2 expr inh,HepG2 tox,TGFb SMAD3 inh,ATXN viability
CN(C)C(=O)c1ccc(-c2ccc3ncnc(N4CCNCC4)c3c2)cc1,-12%,7%,/,/,/,/
O=c1n(-c2ccccc2)c(=O)n2n1CC[C@H]1/C(=N\OCc3ccccc3)[C@H]3O[C@@H]3[C@@H](O)[C@@H]12,-2%[10 µM],-6%[10 µM],/,/,/,/
Cc1ccc(NC(=O)C(=Cc2ccc(C(=O)O)cc2)C(=O)Nc2ccc(C)cc2C)c(C)c1,16µM*,?,/,10µM*,7.1µM*,?
Cc1cccc(-c2nc3scc(CCNC(=O)c4ccccc4Cl)n3n2)c1,/,/,-14%,-10%,4%,i
CC(C)(C)C1CCc2c(sc3nc(-c4cc5cc(Cl)ccc5oc4=O)[nH]c(=O)c23)C1 (centres undefined),/,/,/,11%,-1%,/
O=C(N[C@@H]1c2ccccc2C2(CCN(C(=O)c3ccc4c(c3)OCCO4)CC2)[C@H]1O)c1cccnc1,/,/,/,/,/,i
Cn1cc(-c2cc3n(n2)CCC(=O)N3CCCC(=O)NCc2ccccc2)c2ccccc21,/,/,4%,-15%,-8%,i
CC(=O)Oc1cccc(N2C(=O)c3ccc(C(=O)O)cc3C2=O)c1,-38%,-7%,-3%,-3%,?,i
COc1ccccc1NC(=S)NC(=O)c1ccc(Cn2cc(Br)cn2)cc1,7.9µM*,?,?,-18%,-10%,i
CCN(CC)S(=O)(=O)c1ccc(NC(=O)c2nn(C)c3c2CSc2ccccc2-3)cc1,/,/,/,-25%,2%,/
Cc1csc(NC(=O)c2cnc3ccccc3n2)n1,11µM*,?,?,-5%,-8%,i
CCCn1c(=N)n(CC(=O)C(C)(C)C)c2ccccc21,?,1%,-14%,0%,-1%,i
C/C(=N\NC(=S)Nc1c(C)cccc1C)c1ccc(O)cc1,8.9µM*,?,-26%,-20%,?,i
CC1(C)O[C@@H]2C[C@H]3[C@@H]4CCC5=CC(=O)C=C[C@]5(C)[C@@]4(F)[C@@H](O)C[C@]3(C)[C@]2(C(=O)CO)O1,?,3%,3%,0%,1%,i
CCc1cccc(C)c1NC(=O)c1cc(S(=O)(=O)N2CCN(c3ccccc3)CC2)ccc1F,/,/,-1%,3%,-5%,i
Cc1cccnc1NC(=S)Nc1ccc(Br)cc1Cl,2.5µM*,7.1µM*,/,-23%,-20%,?
COc1ccc(NC(=O)N(C)[C@H]2C[C@H]3c4[nH]c5ccc(-c6ccc(OC)cc6)cc5c4CCN3C[C@H]2[C@H](C)O)cc1,/,/,22µM*,-103%,?,/
Cc1cccc(NC(=O)C2CC(=O)N/C(=N/N=C/c3ccco3)S2)c1 (centres undefined),-31%,3%,-1%,0%,2%,?
CC1(C)CC(=O)N(c2cccc(Cl)c2)C(=O)C1,6%,-4%,3%,3%,-13%,i
Cc1nc2c(ccc3nc(NC(=O)C(c4ccccc4)c4ccccc4)sc32)s1,?,5µM*,-23%,-24%,?,i
COc1ccccc1-c1cc(C(F)(F)F)nc(S(=O)(=O)CCCC(=O)Nc2cc(C)on2)n1,11µM*,7.9µM*,?,-35%,-6%,/
